Data published in the supplement of paper PMC4188521.

These targets were tested with CCc1cnn2c(NCc3ccc[n+]([O-])c3)cc(N3CCCC[C@H]3CCO)nc12 [dinaciclib] (assay: cell viability remaining relative to DMSO control; higher = less cytotoxic (more viable cells)). Conditions: 100 nM; 24 h.
Description: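 Solid tumor cell lines were treated with dinaciclib (100 nM) for 24 hr. Viability was measured by CellTiter-Glo ATP luminescence and expressed as % of DMSO-treated control wells (mean of 2-6 plates, triplicate wells per plate).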

Row | Target | cell viability remaining [%]
1 | HS695T | 72.9
2 | HS600T | 93.8
3 | CHL1 | 3.1
4 | SKNDZ | 44.1
5 | OAW28 | 63.1
6 | 2313287 | 65.6
7 | MEWO | 52.8
8 | HS578T | 69.3
9 | A498 | 68.3
10 | WM115 | 69.1
11 | D283MED | 43
12 | SKMEL30 | 62.5
13 | IGROV1 | 103
14 | H2052 | 91.9
15 | VCAP | 37.8
16 | ASPC1 | 93.6
17 | MIAPACA2 | 41.2
18 | OVKATE | 105
19 | SHP77 | 50.2
20 | HEC6 | 57.7

Row | Target | cell viability remaining [%]
21 | SAOS2 | 32.2
22 | MDAMB453 | 65.4
23 | H1838 | 90.6
24 | RMUGS | 62
25 | H82 | 12.6
26 | UACC62 | 57.1
27 | COV318 | 79.8
28 | H522 | 80.6
29 | 59M | 73.2
30 | HPAFII | 58.1
31 | MCF7 | 76
32 | HT144 | 48.6
33 | YAPC | 56.3
34 | LS513 | 55.8
35 | H226 | 56.1
36 | SCC9 | 64.4
37 | JIMT1 | 66.2
38 | CALU6 | 58.4
39 | H1703 | 5.5
40 | OVCAR4 | 49.6
